# Source: the supplement of paper PMC9135407
# Values joined by “and” are separate entries in the source; they are usually repeats but may differ in a detail not shown here. Equal values may be shown once. Where a name gives a salt, the structure may show the parent alone. About 620 (11%) of roughly 5,800 compounds showed activity. The entries come from a sample that favours actives as a whole. A number with no mark means an inactive call.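 The calls were made as follows: active = score above a cut-off or among the top three wells of a plate; in these data no inactive exceeds 0.85.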
# Test system: primary human hepatic stellate cells (donor 1)
# Assay: scaled lipid accumulation score (0 = DMSO-like, 1 = nortriptyline-like); higher = stronger HSC inactivation (lipid re-accumulation), active = hit call of the paper
# Conditions: 48 h
# [1] = library stock concentration: 1 mM
# [2] = library stock concentration: 10 mM
# [3] = library stock concentration: 3.33 mM
# [4] = library stock concentration: 6.4 mM
# [5] = library stock concentration: 80 uM
# [6] = library stock concentration: 400 uM
# [7] = library stock concentration: 2 mM
compound,measurement,setting,value
CCCCC[C@H](O)/C=C/[C@@H]1[C@@H](C/C=C\CCCCO)[C@@H](O)C[C@H]1O [Prostaglandin F2.alpha. Alcohol],scaled lipid accumulation score,[1],≤ 0
"CCCn1c(=O)c2[nH]c(-c3ccc(S(=O)(=O)O)cc3)nc2n(CCC)c1=O [1,3-Dipropyl-8-p-sulfophenylxanthine]",scaled lipid accumulation score,[2],0.108
CC1=C(C(=O)OC(C)C)C(c2cccc([N+](=O)[O-])c2)C(C(=O)OC2CN(C(c3ccccc3)c3ccccc3)C2)=C(N)N1 (centres undefined) [Azelnidipine],scaled lipid accumulation score,[3],0.061
same,scaled lipid accumulation score,[2],0.189
O=C(CCC/C=C\C[C@@H]1[C@@H](/C=C/[C@@H](O)CCc2ccccc2)[C@H](O)C[C@@H]1O)NC(CO)CO [17-phenyl trinor Prostaglandin F2.alpha. serinol amide],scaled lipid accumulation score,[1],0.062
COc1cc(NC(=O)c2ccccn2)ccc1Cl,scaled lipid accumulation score,[3],≤ 0
same,scaled lipid accumulation score,[2],≤ 0
COCCOc1nc(-c2ccc(Cl)c(Cl)c2)n(-c2ccc(NC(=O)CCl)cc2)n1 [MI-2 (MALT1 inhibitor)],scaled lipid accumulation score,[3],0.584
same,scaled lipid accumulation score,[2],0.62
COc1ccc(NC(=O)c2cc(OCCCN(C)C)nn2Cc2ccccc2)cc1.Cl [CFM 1571 hydrochloride],scaled lipid accumulation score,[2],1.11 (active)
O=C(O)CCC/C=C\CC1C(O)CC(O)C1/C=C/C(O)COc1cccc(Cl)c1 (centres undefined),scaled lipid accumulation score,[2],≤ -0.001
O=C(O)CCC/C=C\CC1C(O)CC(O)C1/C=C/C(O)COc1cccc(Cl)c1 (centres undefined) [Cloprostenol],scaled lipid accumulation score,[1],≤ -0.021
CC1CC(OC(=O)C(O)c2ccccc2)CC(C)(C)N1C (centres undefined) [Eucatropine hydrochloride],scaled lipid accumulation score,,≤ 0
same,scaled lipid accumulation score,library stock concentration: 6.1 mM,≤ -0.001
same,scaled lipid accumulation score,[2],≤ 0
CC1O[C@H](O[C@]2(O[C@H]3CC[C@@]4(C)C(=CC[C@H]5[C@@H]6C[C@H]7[C@H]([C@H](C)[C@H]8CC[C@H](C)CN87)[C@@]6(C)CC[C@@H]54)C3)C[C@@H](O[C@@H]3OC(CO)[C@@H](O)[C@@H](O)C3O)[C@@H](O)C(CO)O2)C(O)[C@@H](O)[C@H]1O (stereo partly drawn) [Solanine alpha],scaled lipid accumulation score,,≤ 0
CNC(=C[N+](=O)[O-])NCCSCc1ccc(CN(C)C)o1 [Ranitidine hydrochloride],scaled lipid accumulation score,,≤ 0
same,scaled lipid accumulation score,[2],≤ 0 and ≤ -0.006
CNC(=C[N+](=O)[O-])NCCSCc1ccc(CN(C)C)o1 [Ranitidine HCl],scaled lipid accumulation score,[4],≤ 0
Cc1ccc(NC(=O)NCCSCc2ccc(CN(C)C)o2)cc1Cl,scaled lipid accumulation score,[2],0.931 (active)
CNC(=C[N+](=O)[O-])NCCSCc1ccc(CN(C)C)o1 [Ranitidine],scaled lipid accumulation score,[3],≤ 0
same,scaled lipid accumulation score,[4],≤ 0
same,scaled lipid accumulation score,[2],0.049 and ≤ 0
CN(C)C/C=C/C(=O)Nc1ccc(C(=O)Nc2cccc(Nc3nccc(-c4cccnc4)n3)c2)cc1,scaled lipid accumulation score,[2],1.15 (active)
Cc1cc(NC(=O)c2cccc(NC(=O)C=CCN(C)C)c2)ccc1Nc1nccc(-c2cccnc2)n1,scaled lipid accumulation score,[3],1.08 (active)
same,scaled lipid accumulation score,[2],1.02 (active)
CN(C)C/C=C/C(=O)Nc1cccc(Nc2ncc3c(n2)N(C)c2ccccc2C(=O)N3C)c1,scaled lipid accumulation score,[5],≤ -0.009
same,scaled lipid accumulation score,[6],0.1
same,scaled lipid accumulation score,[7],0.846
same,scaled lipid accumulation score,[2],0.566
CN(C)C/C=C/C(=O)Nc1ccc(C(=O)Nc2cccc(Nc3ncc(Cl)c(-c4c[nH]c5ccccc45)n3)c2)cc1,scaled lipid accumulation score,[5],0.587
same,scaled lipid accumulation score,[6],0.669
same,scaled lipid accumulation score,[7],0.638
same,scaled lipid accumulation score,[2],0.41
C[C@@H]1CC2C3C[C@H](F)C4=CC(=O)C=C[C@]4(C)[C@@]3(F)[C@@H](O)C[C@]2(C)[C@@]1(O)C(=O)COC(=O)C(C)(C)C (some centres undefined) [Flumethazone pivalate],scaled lipid accumulation score,library stock concentration: 4 mM,0.012
same,scaled lipid accumulation score,[2],≤ 0
"c1ccc2c(-c3ccncc3)c[nH]c2c1 [Rho Kinase Inhibitor III, Rockout]",scaled lipid accumulation score,[3],≤ 0
COc1ccc(-c2ccc3cc(C(=O)O)ccc3c2)cc1C12CC3CC(CC(C3)C1)C2 [Adapalene],scaled lipid accumulation score,[3],≤ 0
same,scaled lipid accumulation score,[2],≤ 0
COc1ccc(-c2ccc3cc(C(=O)O)ccc3c2)cc1C12CC3CC(CC(C3)C1)C2,scaled lipid accumulation score,[2],0.008
COc1cc(-c2cc(-c3cccc(O)c3)cnc2N)cc(OC)c1OC,scaled lipid accumulation score,[3],≤ -0.009
same,scaled lipid accumulation score,[2],≤ 0
"CC(=O)NC(CC(=O)O)C(=O)O (racemic) [Aspartic acid, N-acetyl (R,S)]",scaled lipid accumulation score,,0.182
N/C(=N\C(=O)c1nc(Cl)c(N)nc1N)NCc1ccccc1 [Benzamil hydrochloride],scaled lipid accumulation score,,0.168
N/C(=N\C(=O)c1nc(Cl)c(N)nc1N)NCc1ccccc1 [Benzamil],scaled lipid accumulation score,library stock concentration: 6.3 mM,0.287
Cl.N/C(=N\C(=O)c1nc(Cl)c(N)nc1N)NCc1ccc(Cl)cc1Cl,scaled lipid accumulation score,library stock concentration: 11.8 mM,0.876 (active)
Cl.N/C(=N\C(=O)c1nc(Cl)c(N)nc1N)NCc1ccccc1 [Benzamil hydrochloride],scaled lipid accumulation score,[2],1.09 (active)
Cl.N/C(=N\Cc1ccccc1)NC(=O)c1nc(Cl)c(N)nc1N,scaled lipid accumulation score,library stock concentration: 14 mM,1.1 (active)
NC(=O)NC(=O)Cc1ccccc1 [Phenacemide],scaled lipid accumulation score,[2],≤ 0
N[C@H](Cc1ccccc1)C(=O)O [D-phenylalanine],scaled lipid accumulation score,[2],≤ -0.022
"CCCCC/C=C\CCCC/C=C\C/C=C\CCCC(=O)O [5(Z),8(Z),14(Z)-Eicosatrienoic Acid]",scaled lipid accumulation score,[1],≤ 0
CCCCC[C@H](O)/C=C/[C@@H]1[C@H](C/C=C\CCCC(=O)O)[C@@H](O)C[C@H]1O [8-iso Prostaglandin F2.alpha.],scaled lipid accumulation score,[1],≤ 0
CC(C)(C)n1nc(-c2cccc3ccccc23)c2c(N)ncnc21 [1-Naphthyl PP1],scaled lipid accumulation score,[2],0.016
"CC(C)(C)C#Cc1cc(N(C(=O)[C@H]2CC[C@H](C)CC2)[C@H]2CC[C@H](O)CC2)c(C(=O)O)s1 [VX-222 (VCH-222, Lomibuvir)]",scaled lipid accumulation score,[3],≤ 0
same,scaled lipid accumulation score,[2],0.047
Cc1c(O)c(=O)ccn1C,scaled lipid accumulation score,[2],≤ 0
O.O.O.O.O=C([O-])CC(O)(CC(=O)[O-])C(=O)[O-].[Li+].[Li+].[Li+] [Lithium citrate],scaled lipid accumulation score,library stock concentration: 9.5 mM,≤ 0
same,scaled lipid accumulation score,[2],0.016
CCCCC/C=C\C\C=C/C=C/C=C/CC(=O)CCCC(=O)O [5-Ketoeicosatetraenoic acid],scaled lipid accumulation score,library stock concentration: 100 uM,≤ -0.021
CC(C)NCC(O)COc1ccccc1-n1cccc1 (centres undefined) [Isamoltane hemifumarate],scaled lipid accumulation score,[2],0.25
CCCCCC=CCC=CCC=CCC=CCCCC(=O)SCC(O)CO (centres undefined) [Arachidonoyl-1-thio-Glycerol],scaled lipid accumulation score,[1],0.021
CC(C)(Oc1ccc(Cl)cc1)C(=O)OCCOC(=O)c1cccnc1 [Etofibrate],scaled lipid accumulation score,[3],≤ 0
same,scaled lipid accumulation score,[2],≤ -0.001
C[C@@H]1C[C@H]2[C@@H]3CCC4=CC(=O)C=C[C@]4(C)[C@@]3(F)[C@@H](O)C[C@]2(C)[C@@]1(O)C(=O)CO [Dexamethasone (DHAP)],scaled lipid accumulation score,[3],0.017
same,scaled lipid accumulation score,[2],≤ 0
C[C@@H]1C[C@H]2[C@@H]3CCC4=CC(=O)C=C[C@]4(C)[C@@]3(F)[C@@H](O)C[C@]2(C)[C@@]1(O)C(=O)CO [Dexamethasone],scaled lipid accumulation score,library stock concentration: 5.1 mM,≤ -0.006 and ≤ -0.001
same,scaled lipid accumulation score,[2],≤ 0 and ≤ -0.006
same,scaled lipid accumulation score,library stock concentration: 12.7 mM,0.007
CN(C)CC/C=C1\c2ccccc2CSc2ccccc21 [Dosulepin hydrochloride],scaled lipid accumulation score,,0.845
CN(C)CCC=C1c2ccccc2Sc2ccc(Cl)cc21 [Chlorprothixene],scaled lipid accumulation score,[2],1.03 (active)
CN(C)CC/C=C1/c2ccccc2Sc2ccc(Cl)cc21 [Chlorprothixene],scaled lipid accumulation score,[3],0.345
CN(C)CC/C=C1/c2ccccc2Sc2ccc(Cl)cc21 [Chlorprothixene hydrochloride],scaled lipid accumulation score,library stock concentration: 5.7 mM,0.756
same,scaled lipid accumulation score,[2],0.429 and 0.701
CN(C)CC/C=C1\c2ccccc2Sc2ccc(Cl)cc21.Cl [Chlorprothixene hydrochloride],scaled lipid accumulation score,,0.902 (active)
C[C@@H]1O[C@@H]1P(=O)(O)O [Fosfomycin],scaled lipid accumulation score,[2],≤ 0
C[C@@H]1O[C@@H]1P(=O)(O)O [Phosphomycin disodium],scaled lipid accumulation score,[2],≤ -0.055
CCN1C(=CC(C)=O)Sc2ccc(OC)cc21,scaled lipid accumulation score,[3],≤ -0.009
same,scaled lipid accumulation score,[2],≤ 0
CCCCCCCCCCC(C)(C)C(=O)Nc1c(OC)cc(OC)cc1OC,scaled lipid accumulation score,[2],0.164 and ≤ -0.001
CC/C=C/C/C=C/C/C=C/C/C=C/CCCCC(=O)OC [Stearidonic Acid methyl ester],scaled lipid accumulation score,[1],0.048
O=C(c1cn(Cc2cncn2Cc2ccc(Br)cc2)cc1-c1cccc2ccccc12)N1CCOCC1,scaled lipid accumulation score,[3],≤ -0.003
same,scaled lipid accumulation score,[2],0.723
CNCc1ccc(-c2[nH]c3cc(F)cc4c3c2CCNC4=O)cc1,scaled lipid accumulation score,[3],0.213
CNCc1ccc(-c2[nH]c3cc(F)cc4c3c2CCNC4=O)cc1.O=P(O)(O)O,scaled lipid accumulation score,[2],1.47 (active)
CNCc1ccc(-c2[nH]c3cc(F)cc4c3c2CCNC4=O)cc1 [Rucaparib],scaled lipid accumulation score,[5],≤ 0
same,scaled lipid accumulation score,[6],≤ 0
same,scaled lipid accumulation score,[7],0.588
CNCc1ccc(-c2[nH]c3cc(F)cc4c3c2CCNC4=O)cc1.O=P(O)(O)O [Rucaparib],scaled lipid accumulation score,[2],1.12 (active)
CCCCCCCCCCCCCCCCCCCCCCC(=O)OCC [Ethyl Tricosanoate],scaled lipid accumulation score,[1],≤ 0
